Where “and” joins values, the source holds several entries; their conditions need not be identical. Identical values can stand only once.
Columns and labels:
[1] = test system: Human papillomavirus type 1a protein E7 (residues 44-93); assay: small molecules binding HPV E7 44-93 – biochemical, small-molecule microarray, residues 44-93, 635 nm fluorescence, primary screen (AID 1108); conditions: fluorescence 635 nm, higher = more signal;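 also: E7 fragment applied at 1 µg/mL in TBST for 1 h at 4 C; score combines spot fluorescence with its signal to noise ratio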
[2] = hepatitis C replication reporter changes, two-sided – Huh7 cells, luciferase reporter, HCV replication inhibitor project, primary screen (AID 1109); conditions: Huh7 HCV replicon luciferase reporter, 48 h; higher = more signal;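 also: huh7 hepatoma cells harbouring a luciferase neomycin HCV replicon reporter; luciferase luminescence as measure of HCV replicon replication; test concentration not given here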
[3] = biological target: Left-right determination factor 2 (Homo sapiens) (UniProt O00292); assay: small molecules binding LEFTY2 protein – biochemical, small-molecule microarray, 635 nm fluorescence scan, primary screen (AID 1110); conditions: higher = more signal
Chain of Left-right determination factor 2 (Homo sapiens) (O00292 whole entry, looked up): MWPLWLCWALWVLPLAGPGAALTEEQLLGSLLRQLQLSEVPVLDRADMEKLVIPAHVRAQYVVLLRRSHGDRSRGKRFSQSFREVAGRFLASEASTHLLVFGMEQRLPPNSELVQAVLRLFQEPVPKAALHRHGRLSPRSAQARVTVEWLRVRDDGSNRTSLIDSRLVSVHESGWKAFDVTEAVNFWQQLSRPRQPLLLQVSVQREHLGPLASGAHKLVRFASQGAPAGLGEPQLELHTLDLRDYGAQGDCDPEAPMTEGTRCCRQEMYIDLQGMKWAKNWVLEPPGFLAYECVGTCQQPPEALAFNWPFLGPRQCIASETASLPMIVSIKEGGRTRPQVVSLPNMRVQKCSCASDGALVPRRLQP

[4] = biological target: Calmodulin-1 (Homo sapiens) (UniProt P0DP23); assay: small molecules binding calmodulin-1 with EGTA – biochemical, small-molecule microarray, Cy5-labelled CALM1, profiling panel (AID 1111); conditions: Cy5-CALM1 binding fluorescence, higher = more signal;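 also: labelled calmodulin applied in Tris saline Tween buffer holding calcium plus EGTA and DTT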
[5] = biological target: Calmodulin-1 (Homo sapiens) (UniProt P0DP23); assay: small molecules binding Ca-loaded calmodulin-1 – biochemical, small-molecule microarray, Cy5-labelled CALM1, plus calcium, artefact control for SMM control-protein annotation, profiling panel (AID 1112); conditions: Cy5-CALM1 binding fluorescence, higher = more signal;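 also: score merges spot fluorescence with signal to noise from triplicate slides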
[6] = probe aWnt5a binding to arrayed compounds – biochemical, biotinylated probe, 635/667 nm fluorescence, primary screen (AID 1113); conditions: small-molecule microarray, higher = more signal;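 also: score merges 667 nm fluorescence intensity with signal-to-noise per printed feature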
[7] = probe aShh binding to arrayed compounds – biochemical, biotinylated probe, 635/667 nm fluorescence, primary screen (AID 1114); conditions: small-molecule microarray, higher = more signal;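 also: probe is biotin-labelled aShh protein from a stem cell growth factor screen; measures binding of labelled protein to compounds printed on the slide; score merges feature fluorescence at 667 nm with signal-to-noise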
[8] = probe aNog binding to arrayed compounds – biochemical, biotinylated probe, 635/667 nm fluorescence, primary screen (AID 1115); conditions: small-molecule microarray, higher = more signal;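 also: probe is biotinylated aNog protein used at 0.15 µg/mL for 1 h at 4 C; z-score combines 667 nm fluorescence of each spot with its signal to noise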
[9] = biological target: Torsin-1A-interacting protein 1 (Homo sapiens) (UniProt Q5JTV8); assay: compound microarray binding of lysate hLAP1 – cell lysate, small-molecule microarray, COS7 lysate, 635/667 nm fluorescence, primary screen (AID 1116); conditions: 635 nm fluorescence, higher = more signal
Chain of Torsin-1A-interacting protein 1 (Homo sapiens) (Q5JTV8 whole entry, looked up): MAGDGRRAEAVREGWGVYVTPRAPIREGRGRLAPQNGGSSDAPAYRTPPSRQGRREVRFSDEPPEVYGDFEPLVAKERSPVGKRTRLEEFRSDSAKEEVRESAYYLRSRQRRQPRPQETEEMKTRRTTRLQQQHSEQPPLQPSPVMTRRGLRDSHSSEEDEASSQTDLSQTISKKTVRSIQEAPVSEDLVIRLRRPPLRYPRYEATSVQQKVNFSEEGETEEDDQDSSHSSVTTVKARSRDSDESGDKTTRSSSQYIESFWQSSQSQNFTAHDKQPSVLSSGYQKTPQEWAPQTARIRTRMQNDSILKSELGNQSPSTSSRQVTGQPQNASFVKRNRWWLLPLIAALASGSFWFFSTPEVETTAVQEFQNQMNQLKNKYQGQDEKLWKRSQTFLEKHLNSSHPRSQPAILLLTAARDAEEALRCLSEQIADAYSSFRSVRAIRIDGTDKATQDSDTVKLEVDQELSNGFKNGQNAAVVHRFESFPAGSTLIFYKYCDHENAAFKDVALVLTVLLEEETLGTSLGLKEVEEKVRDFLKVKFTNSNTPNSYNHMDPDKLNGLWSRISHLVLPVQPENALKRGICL

[10] = biological target: Alpha-bungarotoxin (Bungarus multicinctus) (UniProt P60615); assay: compounds binding labelled alpha-BTX control protein – biochemical, small-molecule microarray, Alexa647 label, 635/667 nm fluorescence, artefact control for SMM control protein annotation, profiling panel (AID 1117); conditions: alpha-BTX-A647 binding fluorescence, higher = more signal
Chain of Alpha-bungarotoxin (Bungarus multicinctus) (P60615 whole entry, looked up): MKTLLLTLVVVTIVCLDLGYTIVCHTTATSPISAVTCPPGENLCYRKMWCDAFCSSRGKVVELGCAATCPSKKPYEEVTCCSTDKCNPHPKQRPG

Compound `O=C(NN=C1C[C@@H](O)[C@@H](O)[C@@H]2[C@@H]3C(=O)N(Cc4ccc5c(c4)OCO5)C(=O)[C@@H]3CC[C@H]12)OCc1ccccc1` has a composite z-score [1] of -0.984, a z-score [2] of 0.401 and a composite z-score [3] of 0.227. For the same compound, the composite z-score [4] was -0.643, the composite z-score [5] was -1.29 and the composite z-score [6] was 0.0718. For the same compound, the composite z-score [7] was 0.0796, the composite z-score [8] was -0.363 and the composite z-score [9] was -0.842. It also gave a composite z-score [10] of -0.394.

For `CCOC(=O)CCN1C(=O)[C@H]2[C@H]3[C@H](O)[C@H](O)CC(=NNC(=O)OCC)[C@@H]3CC[C@H]2C1=O`, the composite z-score [1] was 0.582, the z-score [2] was 0.374 and the composite z-score [3] was 0.354. The composite z-score [4] was 0.0089, the composite z-score [5] was -1.05 and the composite z-score [6] was 0.0511. For the same compound, the composite z-score [7] was -0.273, the composite z-score [8] was 0.0234 and the composite z-score [9] was -0.0895. For the same compound, the composite z-score [10] was 0.353.

In the case of `C=CCN(CCCC)C(=O)C(c1cccs1)N(CCOCCO)C(=O)/C=C\C(=O)O` (stereo not given), the composite z-score [1] is reported as -1 and -0.515, the z-score [2] is reported as -0.166 and 0.999 and the composite z-score [3] is reported as -2.21 and -0.742. The composite z-score [4] was -0.501 and -0.702, the composite z-score [5] was 0.988 and 0.502 and the composite z-score [6] was -0.193 and -0.096. For the same compound, the composite z-score [7] was -0.2, the composite z-score [8] was 0.136 and 0.295 and the composite z-score [9] was 1.2 and 1.09. The composite z-score [10] was -2.1 and 0.069.

With `C=CCN(C(=O)C(c1cccs1)N(C(=O)/C=C\C(=O)O)c1c(Cl)cccc1CO)C(C)(C)C` (stereo not given) the composite z-score [1] was -1.05 and -0.821, the z-score [2] was -0.814 and -1.62 and the composite z-score [3] was -4.4 and -3.37. The composite z-score [4] was -1.1 and -0.796, the composite z-score [5] was 0.802 and 0.271 and the composite z-score [6] was -0.304 and -0.202. The composite z-score [7] was -0.0769 and -0.138, the composite z-score [8] was -0.263 and -0.036 and the composite z-score [9] was -1.05 and -1.62. For the same compound, the composite z-score [10] was -1.29 and -1.31.

With `COC(=O)[C@@]1(Cc2ccc(OC)cc2)[C@H]2c3cc(C(=O)N(C)C)n(Cc4ccc(O)c(OC)c4)c3C[C@H]2CN1C(=O)c1ccccc1` the composite z-score [1] was 1.31 and 1.43, the z-score [2] was -1.33 and -1.83 and the composite z-score [3] was -0.3 and -0.586. For the same compound, the composite z-score [4] was 2.32 and 1.21, the composite z-score [5] was 0.88 and 0.206 and the composite z-score [6] was -0.208 and 0.201. The composite z-score [7] was -0.374 and 0.632, the composite z-score [8] was 0.231 and 1.94 and the composite z-score [9] was 2.63 and 1.12. The composite z-score [10] was 0.526 and 0.245.

For `CC(CO)N1C(=O)[C@@H]2C3C(=O)OCCC=C[C@H]3OC23C=CCN(Cn2nnc4ccccc42)C(=O)[C@@H]13` (stereo not given in full), the composite z-score [1] was -0.394 and 0.27, the z-score [2] was -1.03 and 0.0704 and the composite z-score [3] was -0.985 and -0.403. The composite z-score [4] was -0.184 and -0.298, the composite z-score [5] was 0.73 and -0.573 and the composite z-score [6] was -0.25 and 0.0431. The composite z-score [7] was -0.474 and 0.0062, the composite z-score [8] was -0.0103 and -0.142 and the composite z-score [9] was -0.393 and 0.0141. For the same compound, the composite z-score [10] was -0.652 and -0.332.

With `C=C[C@@H](C)[C@@H](O)c1ccc(O)c2ccccc12` the composite z-score [1] was -0.719 and -0.288, the z-score [2] was -1.55 and -2.15 and the composite z-score [3] was -1.21 and -0.861. The composite z-score [4] was -0.878 and -0.992, the composite z-score [5] was -0.36 and -0.903 and the composite z-score [6] was -0.146 and -0.236. For the same compound, the composite z-score [7] was 0.23 and -0.214, the composite z-score [8] was -0.337 and -0.411 and the composite z-score [9] was -0.802 and 0.0066. For the same compound, the composite z-score [10] was -1.29 and 1.65.

With `C=CCN(CCCC)C(=O)C1N(C(C)(C)CO)C(=O)C2C(C(=O)O)C3C=CC21O3` (stereo not given) the composite z-score [1] was -1.32 and -1.36, the z-score [2] was -0.299 and 0.145 and the composite z-score [3] was -3.24 and -2.31. For the same compound, the composite z-score [4] was -0.742 and -0.335, the composite z-score [5] was 1.1 and 0.491 and the composite z-score [6] was -0.297 and -0.169. For the same compound, the composite z-score [7] was -0.0626 and -0.23, the composite z-score [8] was -0.0094 and 0.125 and the composite z-score [9] was -1.24 and -2.03. The composite z-score [10] was -1.41 and -0.821.

With `CCOC(=O)[C@@H]1CC2O[C@]23C[C@@H]1C(=O)N1CCC[C@@H]1[C@H]3O[Si](C)(C)C(C)(C)C` (stereo not given in full) the composite z-score [1] was -1.22 and -0.182, the z-score [2] was -0.417 and -0.4 and the composite z-score [3] was -0.125 and 0.446. The composite z-score [4] was -0.46 and -0.641, the composite z-score [5] was -0.748 and -0.252 and the composite z-score [6] was -0.251 and -0.124. The composite z-score [7] was -0.299 and -0.197, the composite z-score [8] was -0.321 and -0.134 and the composite z-score [9] was -0.826 and -0.136. For the same compound, the composite z-score [10] was 0.102 and -0.667.

— PubChem BioAssay
